In ChEMBL document CHEMBL1157539, “Thousands of chemical starting points for antimalarial lead identification” (Nature, 2010):

Each compound was assayed on Plasmodium falciparum (assay: GSK_TCMDC: Inhibition of Plasmodium falciparum 3D7 in whole red blood cells, using parasite LDH activity as an index of growth. Test compounds present at 2uM).
Assay type: functional

SMILES	Inhibition [%]
CC[C@H]1CN2CC[C@@H]1C[C@H]2[C@H](O)c1cc(-c2ccccc2)nc2ccc(O)cc12.Cl	99
COC(=O)c1ccc(CC(C)NCC(O)c2cccc(Br)c2)cc1 (stereo not drawn)	99
CC[C@H]1CN2CCc3cc(OC)c(OC)cc3[C@@H]2C[C@@H]1C[C@H]1NCCc2c1cc(OC)c(O)c2Cl	100
CC[C@H]1CN2CC[C@H]1C[C@H]2[C@H](O)c1cc(-c2ccc(OC(F)(F)F)cc2)nc2ccc(OC)cc12.Cl	98
CC[C@H]1CN2CC[C@@H]1C[C@H]2[C@H](O)c1cc(N2CCC(O)(c3ccccc3)CC2)nc2ccc(OC)cc12	100
CCN1CCC2(c3cccc(OC)c3)Cc3nc4ccccc4c(-c4ccccc4)c3CC2C1 (stereo not drawn)	99
CC(=O)C1(c2ccccc2)CCN(CCC2(c3ccc(Cl)c(Cl)c3)CN(C(=O)C3CCCC3)CCO2)CC1 (stereo not drawn)	88
CC(C)CN1CCC(N(C)c2cc(NC(=O)c3cccc(F)c3)ccn2)CC1.O=C(O)C(F)(F)F	97
O=C(NC1CCC(CN2CCC(c3c[nH]c4ccccc34)CC2)CC1)c1cc(-c2ccccc2Cl)oc1C(F)(F)F (stereo not drawn)	99
COC(=O)/C=C/c1ccc(CC(C)NCC(O)c2cccc(C(F)(F)F)c2)cc1.Cl (stereo not drawn)	97
CC1(C)CCCN(C(=O)Cc2ccc3c(c2)CCCC3)C1CN1CC=CC1.Cl (stereo not drawn)	98
CC(=O)C1(c2ccccc2)CCN(CCC2(c3ccc(Cl)c(Cl)c3)CN(C(=O)c3cccc(Cl)c3)CCO2)CC1 (stereo not drawn)	90
CN(c1cc(NC(=O)c2ccc(F)cc2)ccn1)C1CCN(Cc2cccc(C#N)c2)CC1.O=C(O)C(F)(F)F	97
COc1ccc(C(=O)C2CC2CN2CC=C(c3c[nH]c4ccccc34)CC2)cc1 (stereo not drawn)	95
COc1ccc(OC)c(C(O)CNC(C)C)c1.Cl (stereo not drawn)	96
N#Cc1ccc(N(CC(=O)NCCc2ccccc2)CC2CC2)c2ccccc12.O=C(O)C(F)(F)F	99
O=C(/C=C/c1ccc(Cl)c(Cl)c1)NC1CCC(CN2CCC(c3c[nH]c4cc(O)ccc34)CC2)CC1 (stereo not drawn)	100
Cc1[nH]c2ccc(NS(C)(=O)=O)cc2c1C1CCN(CC2CCN(C(=O)/C=C/c3ccc(Cl)c(Cl)c3)CC2)CC1	99
CCCCNC(c1ccc(Cl)cc1)C(O)c1ccc(Cl)cc1.Cl (stereo not drawn)	99

SMILES	Inhibition [%]
O=C(/C=C/c1ccc(Cl)c(Cl)c1)NC1CCC(N2CCC(c3c[nH]c4ccccc34)CC2)CC1 (stereo not drawn)	100
COC(=O)c1ccc(CC(C)NCC(O)c2cccc(C(F)(F)F)c2)cc1F.Cl (stereo not drawn)	82
COc1ccc2[nH]cc(C3=CCN(Cc4ccccc4)CC3)c2c1	90
CCCCCCCn1c(=O)c(C(=O)Nc2c(C)cccc2C)c(O)c2ccccc21	90
Cl.N#Cc1c(F)cc(N2CCC(NCC[C@H](N)Cc3ccc(F)c(F)c3)CC2)cc1F	100
CC[C@H]1CN2CC[C@@H]1C[C@H]2[C@H](O)c1cc(N2CCCC(C)(C)C2)nc2ccc(OC)cc12	100
CN(C)c1cccc(NC(=O)NC2N=C(c3ccccc3)c3ccccc3N(CC(=O)N(C)c3ccccc3)C2=O)c1 (stereo not drawn)	99
O=C(/C=C/c1ccc(Cl)c(Cl)c1)N1CCC(CN2CCC(c3c(-c4ccccc4)[nH]c4ccccc34)CC2)CC1	100
O=C(/C=C/c1cc(F)c(F)cc1F)N1CCC(CN2CCC(c3c[nH]c4ccccc34)CC2)CC1	93
O=C(C=Cc1ccccc1Br)NC1CCC(CN2CCC(c3c[nH]c4ccccc34)CC2)CC1 (stereo not drawn)	100
Cl.O=C(/C=C/c1ccc(Cl)c(Cl)c1)NC1C2CCC1CC(CN1CCC(c3c[nH]c4ccccc34)CC1)C2 (stereo not drawn)	100
CN(c1cc(NC(=O)c2cccs2)ccn1)C1CCN(Cc2ccccc2)CC1.O=C(O)C(F)(F)F	92
NC(=O)c1ccc2[nH]cc(C3CCN(CC4CCC(NC(=O)/C=C/c5ccc(Cl)c(Cl)c5)CC4)CC3)c2c1 (stereo not drawn)	100
O=C(O)c1ccc2nc(-c3ccc(-c4ccccc4)cc3)n(C3CCN(Cc4ccc(-c5ncc[nH]5)cc4)CC3)c2c1	91
O=C(/C=C/c1cccc2ccccc12)NC1CCC(CN2CCC(c3c[nH]c4ccccc34)CC2)CC1 (stereo not drawn)	100
c1ccc(C(OCCC2CCN(Cc3cccnc3)CC2)c2ccccc2)cc1	99
Br.COC(=O)C(C)(C)c1ccc(CC(C)NCC(O)c2cccc(C(F)(F)F)c2)cc1 (stereo not drawn)	99
COc1ccc(-c2ccccc2)cc1NC(=S)NC1CCC(CN2CCC(c3c[nH]c4ccccc34)CC2)CC1 (stereo not drawn)	100
Cl.NCC(=O)c1cc2c(cc1N)OCCO2	89
